Source: PubChem BioAssay (NCATS)
Results filed as inconclusive are left out. Values without a mark were called inactive. Calls of active or inactive are those of the source. Calls come from the whole dose curve; as a rule, active = well fitted inhibition curve with a large enough effect in the signal ratio, with a control signal flat (not every such curve was filed as active); inconclusive = small, poorly fitted or top-dose-only effect, or effect the other way, or a change in a side signal; inactive = no such curve, though single readings can be large or run the other way; the % refers to the signal ratio.

molecular target: Peroxisome proliferator-activated receptor delta (Homo sapiens) (UniProt Q03181); test: qHTS assay for small molecule antagonists of peroxisome proliferator-activated receptor delta signaling (AID 588535); conditions: HEK293T PPARd-UAS-bla, beta-lactamase FRET ratio, 18 h; series mostly up to 76.7 µM; activity change, negative = inhibition: at the top concentration
Description: NIH Chemical Genomics Center [NCGC] U.S. Environmental Protection Agency [EPA] National Institutes of Environmental Health Sciences [NIEHS] National Toxicology Program [NTP] NCGC Assay Overview The Peroxisome proliferator-activated receptors (PPARs) are lipid-activated transcription factors of the nuclear receptor superfamily with three distinct subtypes namely PPAR alpha, PPAR delta (also called PPAR beta) and PPAR gamma. All these subtypes heterodimerizes with Retinoid X receptor (RXR) and have different physiological functions. […] This role of PPAR delta implicates the potential use of its ligands in the treatment of metabolic disorders.
NCGC Assay Protocol Summary Using a beta-lactamase reporter-gene under control Peroxisome Proliferator-Activated Receptor delta (PPAR-delta) response element, a cell-based assay [GeneBLAzer (PPAR-delta-UAS-bla assay developed by Invitrogen] was used to measure PPAR-delta ligands signaling. GeneBLAzer PPAR-delta-UAS-bla HEK293T cells were used with assay medium containing 2% charcoal/dextran FBS. The assay was performed in clear bottom black Greiner 1536-well plates. Library compounds were measured for their ability to inhibit the reporter gene activity. Compounds were screened in a titration series in 1536-well format. The fluorescence intensity (405 nm excitation, 460/530 nm emission) was measured using an EnVision plate reader. […] Concentration-response titration points for each compound were fitted to the Hill equation yielding concentrations of half-maximal inhibition (IC50) and maximal response (efficacy) values. qHTS protocol for PPAR-delta beta-lactamase assay in antagonist mode [Step] [Parameter] [Value] [Description] 1. Reagent; 5 uL; 4000 cells/well 2. Incubation; 37 C for 5 hrs 3. Compounds; 23 nL; 0.59 nM to 92 uM 4. […] Incubation; 37 C for 18 hrs 7. Detection reagent; 1 uL of CCF4-dye 8. Incubation; RT for 2 hrs 9. Detection; Fluorescence; Envision plate reader

Sequence of Peroxisome proliferator-activated receptor delta (Homo sapiens) (Q03181 whole entry, looked up): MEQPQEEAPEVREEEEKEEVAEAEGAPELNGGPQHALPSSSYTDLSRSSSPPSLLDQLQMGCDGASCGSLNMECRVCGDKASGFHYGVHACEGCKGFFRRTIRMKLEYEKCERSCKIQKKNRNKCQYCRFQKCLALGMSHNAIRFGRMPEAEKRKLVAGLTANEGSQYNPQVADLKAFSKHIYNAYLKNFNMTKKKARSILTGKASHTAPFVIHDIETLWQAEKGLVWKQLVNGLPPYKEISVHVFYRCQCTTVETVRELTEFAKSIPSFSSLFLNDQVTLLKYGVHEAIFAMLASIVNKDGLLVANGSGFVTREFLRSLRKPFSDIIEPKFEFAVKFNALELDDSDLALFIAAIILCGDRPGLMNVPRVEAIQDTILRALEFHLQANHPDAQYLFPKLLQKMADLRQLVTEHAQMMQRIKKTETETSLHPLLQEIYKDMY

Row | SMILES | activity change, negative = inhibition | Potency
1 | Nc1cccc2c(=O)[nH][nH]c(=O)c12 | -14.4% | 
2 | CC(C)(O)C(=O)O | 13.5% | 
3 | CCC1CO1 (stereo not given) | -24.5% | 
4 | C=CCCCC | -3.11% | 
5 | CCCC(Cl)CCCC(Cl)CCC(Cl)CCC(Cl)CCC(Cl)CCCC(Cl)CCC (stereo not given) | -10.7% | 
6 | Cc1cccc(C)c1[N+](=O)[O-] |  | inactive
7 | NC(=S)NNC(N)=S |  | inactive
8 | Nc1cccc(S(=O)(=O)O)c1 | -17.1% | 
9 | COC(=O)CCCC(=O)OC | -6.05% | 
10 | CCN(CC)c1cccc(O)c1 | 0.144% | 
11 | Cc1cc(C)cc(N)c1 | -3% | 
12 | CC1CCCO1 (stereo not given) | -3.62% | 
13 | N#CCc1ccccc1[N+](=O)[O-] | 0.624% | 
14 | O=Cc1cccc(Br)c1 | -2.56% | 
15 | c1ccc2c(c1)ccc1ncccc12 | -16.7% | 
16 | CC/C=C/C#N | 8.44% | 
17 | O=C(O)c1cc(Cl)cc(Cl)c1 | 7.64% | 
18 | FB(F)F | -5.46% | 
19 | CCOCCOCC | -21.5% | 
20 | Cc1c(C(=O)O)cccc1[N+](=O)[O-] | -26.9% | 

Row | SMILES | activity change, negative = inhibition | Potency
21 | C1CCC2OC2C1 (stereo not given) | 3.92% | 
22 | N#Cc1ccccc1 | 0.498% | 
23 | Cc1ccc([N+](=O)[O-])c(N)c1 | -20.1% | 
24 | CCCCCCCCN | 7.34% | 
25 | CC(C)=CCC/C(C)=C/C=O |  | inactive
26 | O=Cc1c(Cl)cccc1Cl | -34% | 
27 | O=[N+]([O-])c1ccc(NCCO)c(OCCO)c1 | 6.26% | 
28 | CNC(=O)c1ccccc1 | 5.35% | 
29 | COc1ccc(N)c(C)c1 | -15.3% | 
30 | O=C1OC(=O)c2cc([N+](=O)[O-])ccc21 | -10% | 
31 | CC=O | -15.5% | 
32 | CC(=O)c1cccc([N+](=O)[O-])c1 | 3.74% | 
33 | Cc1ccc(Cl)cc1N | -26.4% | 
34 | CCC(C)=O | -38.8% | 
35 | CCCCCO | -17.8% | 
36 | C1COC1 | -19.9% | 
37 | Cc1ccc2ncccc2c1 | -2.26% | 
38 | NC(=O)c1cccc([N+](=O)[O-])c1 | -17.7% | 
39 | CC(=O)OCCC(C)C | -16.9% | 
40 | Cc1cccc(C(=O)O)c1 | 0.647% | 
